Potency data for 61 molecules are collected here from PubChem BioAssay AID361 (National Center for Advancing Translational Sciences (NCATS), 2006).

About 600 (1.2%) of roughly 51,000 compounds were called active. Another 2% or so got no clear call; they are omitted. This excerpt belongs to a sample that is enriched for actives. A number with no mark means an inactive call. No stated cut-off is given here; in the data, active means potency below about 11 µM; inconclusive means mostly about 12 µM to 25 µM; inactive means weaker than that;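 the screen sought inhibitors and activators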. Some results are limits rather than exact numbers.
Potency means the concentration at half of the fitted maximal effect.

The assay concerns pyruvate kinase (Bacillus stearothermophilus). The assay can be described thus: Pyruvate Kinase. Conditions: purified pyruvate kinase, luminescence ATP production; ribose 5-phosphate activator present at AC10. As to the method:
Pyruvate kinase (partially purified from Bacillus stearothermophilus) was assayed for its ability to generate ATP from ADP using phosphoenolpyruvate (PEP) as a substrate. ATP generation was detected in a coupled reaction by luciferase-mediated luminescence, an ATP-dependent process. Pyruvate kinase substrates, PEP and ADP, were present in the assay at Km and […]-fold below Km respectively. The enzyme was assayed at an intermediate level of activity to screen for inhibitors and activators. In addition, ribose 5 phosphate, a positive modulator of pyruvate kinase, was included in the assay at AC10 in order to identify possible potentiators.
NCGC Assay Protocol Summary:
Three uL of substrate mix (final concentration, 50 mM imidazole pH 7.2, 50 mM KCl, 7 mM MgCl2, 2 mM PEP, 0.1 mM ADP, 0.7 nM ribose 5 phosphate, 0.01% Tween 20, 0.05% BSA) was dispensed into 1536 well plates. 23 nL of compound were delivered by a pin tool and 1 uL of enzyme mix (final concentration, 10 nM pyruvate kinase, 50 mM imidazole pH 7.2, 0.05% BSA) was added. After centrifugation at 1000 rpm for less than a minute, plates were incubated at room temperature for 2 hours. Three uL of detection and kinase stop mix (PKLight, Cambrex) was added, the plates centrifuged, and luminescence read by a ViewLux (Perkin Elmer) at 5 second exposure/plate. Data were normalized to the controls for AC100 stimulation (5 uM ribose 5 phosphate) and to AC100 inhibition (110 uM luteolin).
As to `O=C(CSc1nnc(-c2cccs2)n1-c1ccccc1)N1CCN(C(=O)c2ccco2)CC1`, the Potency is above 57 µM. As for `CC(Oc1ccc(Cl)cc1)C(=O)Nc1ncccn1` (stereo unspecified), the figure is above 57 µM; as for `CCCC(=O)N1CCc2[nH]c3ccccc3c2C1`, above 25.6 µM. For the molecule `Fc1ccc(-c2nnc3sc(-c4ccc5c(c4)OCO5)nn23)cc1`, the Potency is above 57 µM. With `CC(C(=O)O)N1C(=O)c2cccc3cccc1c23` (stereo unspecified), the Potency is 36.6 µM.

Take `COc1c(F)c(F)c(-c2csc(N)n2)c(F)c1F`: the Potency is above 57 µM.

For `O=C(O)c1ccc(NC(=O)c2cccs2)cc1`, the Potency is above 57 µM. Regarding `COc1ccc(CNC(=O)c2c(C)cc(=O)oc2C)cc1OC`, the Potency was above 25.6 µM. As to `COc1ccc(OC)c(NC(=O)CN2CCN(C(=O)c3ccco3)CC2)c1`, the Potency was above 57 µM.

Regarding `Cc1cc(Cl)c(S(=O)(=O)NCc2cccnc2)cc1OCC(N)=O`, the Potency is above 57 µM. In the case of `Cn1c(=O)c2c(n(Cc3ccccc3)c1=O)NC(=O)C2CC(=O)N1CCc2ccccc2C1` (stereo unspecified), the Potency was above 57 µM. In the case of `COc1cccc(N(CC(=O)NC2CCCC2)C(=O)Cn2nnc(-c3ccc(C)cc3)n2)c1`, the Potency is above 57 µM.

Take `CCn1c(SCC(=O)Nc2nc3ccc(OC)cc3s2)nnc1-c1ccoc1C`: the Potency was above 57 µM. As for `Cc1cccc(-c2noc(-c3ccc(F)cc3)n2)c1`, the Potency is 10.4 µM (active).

With `COc1cccc(NC(=O)c2ccccc2SC)c1`, the Potency is above 57 µM. As for `O=S(=O)(N1CCOCC1)N1CCN(c2ccccc2F)CC1`, the figure is above 57 µM; as for `Cc1ccsc1C(=O)OCC(=O)c1cc(C)n(CC2CCCO2)c1C` (stereo unspecified), 0.617 µM (active).

As for `CCN(CC)c1ccc2oc(=O)c(C)nc2c1`, the Potency was above 57 µM.

Turning to `CCn1c(CSc2nncn2-c2ccc(OC)cc2)nc2cc(S(=O)(=O)N(C)C)ccc21`, the Potency is above 57 µM.

Turning to `Cn1c(C(=O)NCCN2CCc3ccccc3C2)cc2c(=O)[nH]c3ccccc3c21`, the Potency is 9.21 µM (active). Regarding `Cc1cc(C)c(C#N)c(SCc2ccccc2C(=O)O)n1`, the Potency was above 57 µM. As for `Clc1ccc(CSc2nnc([C@@H]3CCCN3)o2)cc1`, the Potency was above 57 µM. As for `C=CCn1c(=S)[nH]c2nc3c(cc2c1=O)COC(C)(C)C3`, the figure is above 25.6 µM; as for `COc1ccc(NC2CC(=O)N(C)C2=O)cc1` (stereo unspecified), above 25.6 µM. As for `COc1ccc(N(Cc2cc3cc(OC)ccc3[nH]c2=O)S(C)(=O)=O)cc1`, the figure is 7.73 µM (active); as for `CCOc1cc(-c2nc3cc(C)ccn3c2NCC2CCCO2)ccc1O` (stereo unspecified), above 57 µM; as for `CSc1nc(O)c(Cc2ccccc2)c(=O)[nH]1`, above 25.6 µM. As for `O=C(CN1CCN(C2CCCCC2)CC1)Nc1ccccc1N1CCCCC1`, the Potency is above 57 µM. As for `Cc1cc(C(=O)COC(=O)CCCN2C(=O)c3ccccc3C2=O)c(C)n1C`, the figure is above 57 µM; as for `c1ccc(-c2oc3ncnc(N4CCOCC4)c3c2-c2ccccc2)cc1`, above 57 µM.

As for `COc1ccc2nc(N3CCCC(O)C3)c(C#N)cc2c1` (stereo unspecified), the Potency is 41.4 µM. As to `CC(C)c1nc(-c2ccccn2)no1`, the Potency is above 57 µM. As for `COc1ccc(CNC(=O)c2cc3c(=O)n4ccccc4nc3n(CC3CCCO3)c2=N)cc1` (stereo unspecified), the figure is above 57 µM. On to `CCc1cc2c(=O)c(-c3ccon3)c(N)oc2cc1OC`, for which the Potency is 4.26 µM (active). `CN(c1nc2ccccc2n2c(-c3ccco3)nnc12)S(=O)(=O)c1ccccc1`: the Potency is above 57 µM. On to `Cc1nn2c3cc(N4CCOCC4)ccc3nc2c2ccccc12`, for which the Potency is 2.65 µM (active). `CC(C)C(=O)N1CCN(CCN=CC2=C(O)CC(c3ccco3)CC2=O)CC1` (stereo unspecified): the Potency was above 57 µM. As for `Cc1nn(CC(=O)Nc2ccc3c(c2)nc(CN2CCCCC2)n3C)c(=O)c2ccccc12`, the figure is above 57 µM; as for `CCn1c(CNC(=O)c2ccc(OC)c(OC)c2)nnc1SCC(=O)Nc1ccccc1`, above 57 µM.

For `CCCCC(CC)C(=O)Nc1ccc(Cl)cn1` (stereo unspecified), the Potency is above 57 µM. As for `Cc1nnc(NC2=NCCCCC2)o1`, the figure is above 57 µM. As for `COC(=O)C(CC(=O)Nc1cc(C)ccc1C)Nc1ccccc1OC` (stereo unspecified), the figure is above 57 µM; as for `Cc1cc(NC(=O)CSc2nnc(-c3ccc(Cl)s3)o2)no1`, above 57 µM. In the case of `O=c1[nH]c(=O)n(Cc2ccco2)c2c1C(C(F)(F)F)(C(F)(F)F)N=C(c1ccco1)N2`, the Potency is above 25.6 µM. As for `CCCCCCn1c(CN2CCCCC2)nc2c1c(=O)n(C)c(=O)n2C`, the figure is above 57 µM; as for `N#CC1=C(N)C(C#N)(C#N)[C@H](c2ccsc2)[C@H]2COCC=C12`, above 57 µM; as for `O=C(Nc1ccc(Cl)cn1)c1cnn2cccnc12`, 8.73 µM (active). As for `COc1ccccc1Cc1nc(-c2ccc(C)cc2)no1`, the figure is above 57 µM; as for `CSc1ccc(Cl)c(C(=O)OCC(=O)N2CC(C)OC(C)C2)c1` (stereo unspecified), above 57 µM. As to `Cc1nn(Cc2ccccc2)c(Cl)c1C(=O)OC1CCOC1=O` (stereo unspecified), the Potency was above 57 µM. As for `CCOC(=O)c1cc2c(n(-c3ccc(C)cc3)c1=O)CCCC2=O`, the figure is above 57 µM; as for `Cc1cc(C)n(C(=O)c2ccc(C)c(S(=O)(=O)N3CCOCC3)c2)n1`, above 57 µM; as for `Cc1cccc(N2CCN(C(=O)c3cc4c(=O)[nH]c5ccccc5c4n3C)CC2)c1C`, above 11.4 µM. For `O=C1CC(Cc2ccccc2)C(=O)N1c1ccc(Cl)cn1` (stereo unspecified), the Potency was above 57 µM. As for `Cc1cc(N2CCCC2)n2nc(C)c(-c3ccccc3)c2n1`, the figure is above 57 µM; as for `COc1ccc(OC)c2c(N)c(C#N)c(C(F)(F)C(F)(F)F)nc12`, above 25.6 µM. As for `O=C(NCc1cn2ccsc2n1)Nc1ccc(Cl)cc1`, the figure is above 57 µM; as for `CCCc1cc(=O)oc2c(C)c(O)c(CN3CCCCC3)cc12`, above 25.6 µM. On to `CCC(=O)N(Cc1cc2cc(OC)ccc2[nH]c1=O)c1ccccc1C`, for which the Potency is above 57 µM. With `COc1ccc(-c2cc3ccc(OCc4nn[nH]n4)cc3oc2=O)cc1`, the Potency is 5.08 µM (active). As for `Cc1noc(NS(=O)(=O)c2ccc(NC(=O)C34CCC(CC3)C4)cc2)c1C`, the figure is above 57 µM.
